Screens as filed in PubChem.
EBV LMP1 NFkB: EBV LMP1-driven NF-kappaB luciferase reporter inhibitors, primary screen, cell-based, luminescence, single point; inhibition, % at 12.5 µM; LMP1-induced NF-kappaB luciferase reporter cells; 350,000 tested, 0.69% active; in the data active = inhibition above about 41%; inconclusive = no clear call, values can overlap the other calls
PAX8 reporter: inhibitors of PAX8-driven TPO luciferase reporter, primary screen, RMG-I cells, single concentration; 360,000 tested, 1.2% active; SteadyGlo, 24 h; inhibition, % at 12.6 µM; AID 652154, 2013;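 active = mean replicate inhibition at least 60% with every replicate also reaching 60%; inconclusive = only one of the two criteria is met; inactive = mean below 60% and not all replicates reaching 60%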;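 also: luciferase light reporting Pax8 driven TPO promoter activity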
LGR2 inh: inhibitors of bursicon-induced LGR2 CRE-luciferase signal, primary screen, cell-based, HEK293, CRE-luciferase reporter, bursicon stimulation | bursicon-stimulated, 4 h | inhibition, % at 9.99 µM | 380,000 tested, 0.35% active | AID 720647, 2013;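 active = drop in luminescence signal, shown as inhibition above about 50% in the replicate tests, limit read from the data, passing the limit was not always enough; inconclusive = probably only some replicates passing the limit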;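 also: agonist challenge used bursicon conditioned medium at about half maximal strength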
MITF TRPM1 inh: inhibitors of MITF-dependent TRPM1 promoter reporter, primary screen, cell-based, SK-MEL-5, single point, luciferase; AID 488899, 2010; inhibition, % at 12.5 µM; 330,000 tested, 0.83% active; SK-MEL-5 TRPM1 promoter luciferase, 24 h;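 active = mean inhibition across replicates of 60% or more, whatever share of single replicates reaches that level; inconclusive = some that reach 60%, reason not given; inactive = mean inhibition across replicates below 60%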
Shn3 3UTR inh: reduction of Shn3 3'UTR firefly luciferase signal, primary screen, Schnurri-3 inhibitor project, cell-based, Clone20 osteoblasts, set 2; Clone20 osteoblast Shn3 3'UTR firefly luciferase, 24 h; 360,000 tested, 0.52% active; inhibition, % at 12.5 µM;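 active = mean inhibition of at least 75% with every replicate also reaching 75%; inconclusive = mean inhibition at least 75% but some replicate below; inactive = mean inhibition below 75%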
EWS-Fli inh: EWS/Fli-driven NR0B1 reporter inhibitors, primary screen, A673 cells, NR0B1 luciferase, luminescence, MLPCN library; viability-normalised; inhibition, % at 12.6 µM; 350,000 tested, 0.67% active; AID 651661, 2012;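 active = mean inhibition of at least 50% after viability correction, with every replicate also passing that limit; inconclusive = mean reaches 50% but only one of two replicates passes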;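 also: firefly luciferase signal divided by Alamar Blue viability fluorescence both relative to DMSO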
Numbers stand for hits. Sampled rows, rich in hits. Any-hit rate of the full collection: about 2.2%.

For CCCCCCCCCCCCCCCC[N+](C)(C)C the results were EBV LMP1 NFkB inactive, PAX8 reporter 92.9, LGR2 inh inactive, MITF TRPM1 inh inactive, Shn3 3UTR inh 94.5 and EWS-Fli inh 57.0.
C[n+]1c(-c2ccccc2)c2cc(N)ccc2c2ccc(N)cc21 was read as EBV LMP1 NFkB inactive, PAX8 reporter 96.2, LGR2 inh 78.6, MITF TRPM1 inh 61.6, Shn3 3UTR inh inactive and EWS-Fli inh inactive.
Screening CCCNC(=O)N1[C@@H]2c3ccc(-c4ccccc4OC)c(=O)n3C[C@H]1[C@H](CO)[C@H]2C(=O)OC returned PAX8 reporter inactive, LGR2 inh inactive and EWS-Fli inh inactive.
Cc1cccc(S(=O)(=O)N2[C@@H]3c4ccc(-c5cccc(F)c5)c(=O)n4C[C@H]2[C@H](CO)[C@H]3C(=O)O)c1 was read as PAX8 reporter inactive, LGR2 inh inactive and EWS-Fli inh inactive.
`CCCC#Cc1ccc([C@H]2[C@H]3CN(C(=O)Cc4ccccn4)CCCCN3[C@H]2CO)cc1` gave PAX8 reporter inactive, LGR2 inh inactive and EWS-Fli inh inactive.
Screening COC(=O)[C@@H]1[C@@H](CO)[C@@H]2Cn3c(ccc(-c4ccccc4)c3=O)[C@H]1N2C(=O)c1ccccc1F returned LGR2 inh inactive and EWS-Fli inh inactive.
Cn1c(NN=O)nc2ccccc21 was read as EBV LMP1 NFkB inactive, PAX8 reporter inactive, LGR2 inh inactive, MITF TRPM1 inh inactive, Shn3 3UTR inh 89.6 and EWS-Fli inh inactive.
C=C1C(=O)OC2CC3(C)OC3C3OC3C3=CC(OC3=O)C12 (configuration not stated) was read as Shn3 3UTR inh 94.2 and EWS-Fli inh 57.6.
For Fc1ccc(C(OCCN2CCCC2)c2ccc(F)cc2)cc1 the results were EBV LMP1 NFkB inconclusive, PAX8 reporter inactive, LGR2 inh inactive, MITF TRPM1 inh inactive, Shn3 3UTR inh inactive and EWS-Fli inh inactive.
Screening Ic1ccccc1CN[C@@H]1C2CCN(CC2)[C@@H]1C(c1ccccc1)c1ccccc1 returned EBV LMP1 NFkB inactive, PAX8 reporter inactive, LGR2 inh 69.7, MITF TRPM1 inh inactive, Shn3 3UTR inh inactive and EWS-Fli inh inactive.
Fc1ccc(C(OCCN2CCN(CCCc3ccccc3)CC2)c2ccc(F)cc2)cc1 was read as EBV LMP1 NFkB inactive, PAX8 reporter inconclusive, LGR2 inh inactive, MITF TRPM1 inh inactive, Shn3 3UTR inh 87.3 and EWS-Fli inh inactive.
For COC(=O)C[C@H]1CC[C@@H]2NC[C@H](O)COC[C@H]2O1 the results were PAX8 reporter inactive, LGR2 inh inactive and EWS-Fli inh inactive.
Cc1ccc(OC(=O)N(C)C[C@H]2OCc3ccccc3-c3c(n(C)c4ccccc34)C(=O)N([C@@H](C)CO)C[C@H]2C)cc1 was read as PAX8 reporter inactive, LGR2 inh inactive and EWS-Fli inh inactive.
Screening CCC(=O)N1[C@@H]2Cn3c(ccc(-c4ccc(F)cc4)c3=O)[C@H]1[C@@H](C(=O)OC)[C@@H]2CO returned PAX8 reporter inactive, LGR2 inh inactive and EWS-Fli inh inactive.
For CSc1cccc(NP2(=O)OCC(C)([N+](=O)[O-])CO2)c1 (configuration not stated) the results were EBV LMP1 NFkB 62.2, PAX8 reporter inactive, LGR2 inh inactive, MITF TRPM1 inh inactive, Shn3 3UTR inh inactive and EWS-Fli inh inactive.
For O=C1NC(=O)N(C2CCCCC2)C(=O)C1C1c2ccccc2C(=O)N1Cc1ccccc1 (configuration not stated) the results were EBV LMP1 NFkB 78.2, LGR2 inh inactive, MITF TRPM1 inh inactive and Shn3 3UTR inh inactive.
NCCc1ccc(OCc2ccccc2)c(OCc2ccccc2)c1 was read as EBV LMP1 NFkB inactive, PAX8 reporter inactive, LGR2 inh 87.7, MITF TRPM1 inh 98.1, Shn3 3UTR inh inactive and EWS-Fli inh inactive.
C[C@@H]1CN([C@@H](C)CO)C(=O)c2c(c3ccccc3n2C)-c2ccccc2CO[C@@H]1CN(C)C(=O)Oc1ccccc1 was read as PAX8 reporter inactive and LGR2 inh inactive.
c1ccc(CCCN2CCN(CCOC(c3ccccc3)c3ccccc3)CC2)cc1 was read as EBV LMP1 NFkB 82.4, PAX8 reporter inactive, MITF TRPM1 inh inactive, Shn3 3UTR inh inactive and EWS-Fli inh inactive.
`COC(=O)[C@H]1[C@H](CO)[C@H]2Cn3c(ccc(-c4cccnc4)c3=O)[C@@H]1N2S(=O)(=O)c1ccccc1F` gave PAX8 reporter inactive, LGR2 inh inactive and EWS-Fli inh inactive.
For C=C1C(=O)O[C@@H]2C[C@@H](C)[C@H]3C=CC(=O)[C@]3(O)C[C@@H]12 the results were EBV LMP1 NFkB inactive, PAX8 reporter inactive, LGR2 inh inactive, MITF TRPM1 inh inactive, Shn3 3UTR inh inactive and EWS-Fli inh inactive.
`COC(=O)[C@H]1[C@H](CO)[C@H]2Cn3c(ccc(-c4ccccc4OC)c3=O)[C@@H]1N2Cc1ccccc1` gave LGR2 inh inactive and EWS-Fli inh inactive.
O=[N+]([O-])c1ccc(C[n+]2c(-c3ccccc3)cc(-c3ccccc3)cc2-c2ccccc2)cc1 was read as EBV LMP1 NFkB inactive, PAX8 reporter 78.5, LGR2 inh inactive, MITF TRPM1 inh inactive, Shn3 3UTR inh inactive and EWS-Fli inh inactive.
Screening C[C@@H]1CN(C2CCC(C#N)(c3ccc(F)cc3)CC2)CC[C@]1(C(=O)O)c1ccccc1 (some centres not stated) returned EBV LMP1 NFkB 79.0, PAX8 reporter inactive, MITF TRPM1 inh inactive, Shn3 3UTR inh inactive and EWS-Fli inh inactive.
C=C1C(=O)OC2CC3(C)OC3CCC(C)=CC(OC(C)=O)C12 (configuration not stated) was read as EBV LMP1 NFkB 55.2, PAX8 reporter 95.3, LGR2 inh 40.0, MITF TRPM1 inh 69.9, Shn3 3UTR inh inactive and EWS-Fli inh inactive.
For Fc1ccccc1CNC1CN2CCC1CC2 (configuration not stated) the results were EBV LMP1 NFkB inactive, PAX8 reporter inactive, LGR2 inh inactive, MITF TRPM1 inh inactive, Shn3 3UTR inh inactive and EWS-Fli inh inactive.
CN(C)C(=O)[C@@H]1[C@@H](CO)[C@@H]2Cn3c(cccc3=O)[C@H]1N2CC1CC1 was read as LGR2 inh inactive and EWS-Fli inh inactive.
Screening CC1=CC(=C2C(=O)NC(=S)NC2=O)C=C(C(F)(F)F)N1Cc1ccccc1 returned EBV LMP1 NFkB inactive, PAX8 reporter inactive, LGR2 inh inactive, MITF TRPM1 inh inactive, Shn3 3UTR inh inactive and EWS-Fli inh 54.0.
CCC(C)C1NC(=O)C2CCCN2C(=O)C(CC(C)C)OC(=O)CCNC(=O)C(C)N(C)C(=O)C(C(C)C)N(C)C1=O (configuration not stated) was read as EBV LMP1 NFkB inactive, PAX8 reporter 72.2, LGR2 inh inactive, MITF TRPM1 inh inactive, Shn3 3UTR inh inactive and EWS-Fli inh inactive.
